Rows were chosen to be rich in hits. Some 18% of all compounds tested hit in one or more screens of this group.
PLK1 PBD inh – blocks phosphopeptide binding to human PLK1 polo-box domain; P53350; Plk1 PBD binding of FITC phosphopeptide, fluorescence polarization; Potency, µM, without a hit: max response, negative = inhibition, usual class: inhibitors; actives 2.8% (n = 360,000); further: series mostly up to about 57 µM; nearly all actives have a fitted effect of over 65% in size
Target sequence (P53350 whole entry, looked up, the tested form may be a part): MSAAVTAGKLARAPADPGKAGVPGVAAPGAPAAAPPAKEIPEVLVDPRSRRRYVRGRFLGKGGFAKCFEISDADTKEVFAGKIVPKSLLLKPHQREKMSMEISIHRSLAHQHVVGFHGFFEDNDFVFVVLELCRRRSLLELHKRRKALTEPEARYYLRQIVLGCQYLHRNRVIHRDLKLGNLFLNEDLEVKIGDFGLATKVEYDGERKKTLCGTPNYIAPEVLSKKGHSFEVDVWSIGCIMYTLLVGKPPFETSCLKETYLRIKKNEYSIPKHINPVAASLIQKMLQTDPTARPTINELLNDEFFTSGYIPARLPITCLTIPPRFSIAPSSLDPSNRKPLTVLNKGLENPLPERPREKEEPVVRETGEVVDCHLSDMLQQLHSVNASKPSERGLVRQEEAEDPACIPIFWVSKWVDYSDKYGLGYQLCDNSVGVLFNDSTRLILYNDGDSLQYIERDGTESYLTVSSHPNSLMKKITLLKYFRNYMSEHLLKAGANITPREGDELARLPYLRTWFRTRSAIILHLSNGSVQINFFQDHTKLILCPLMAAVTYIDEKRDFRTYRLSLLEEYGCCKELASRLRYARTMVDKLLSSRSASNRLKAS
DT40 TDP1 CPT – DT40-hTDP1 cell growth loss with CPT; Potency, µM (doses to about 46.2 µM), inactives show top-dose activity change, negative = growth inhibition, hits mostly inhibitors; chicken DT40 Tdp1-/-;hTDP1 cells + 20 nM CPT, ATP luminescence, 48 h; actives 12% (n = 420,000); further: nearly all actives have a fitted effect of over 55% in size
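Chicken DT40 Tdp1-/- cells stably complemented with human TDP1 were seeded at 400 cells/well in medium containing 20 nM camptothecin, exposed to pin-transferred compounds, and grown at 37 °C for at least 48 hr. Viability was read as ATP luminescence.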
KAT2A inh – blocks human GCN5L2 histone acetyltransferase. Q92830. GCN5L2 HAT assay, ThioGlo1 CoA-SH fluorescence. Potency, µM (titrated, usually from 58.9 µM), for the others: at the top dose activity change, negative = inhibition, most hits filed as inhibitors. actives 0.21% (n = 390,000)
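GCN5L2 (20 nM) in 50mM HEPES pH 7.5, 0.1mM EDTA, 0.01% Tween-20 preincubated 15 min with compounds at room temperature. Reaction started with H3(1-25) 75uM, acetyl-CoA 70uM, ThioGlo1 50uM; CoA-thiol fluorescence (Ex340/Em540) read at 0 and 20 min.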
TDP1 block – TDP1 (human) enzyme inhibition; Q9NUW8; recombinant TDP1, AlphaScreen DNA substrate cleavage; Potency, µM (doses to about 130 µM), for the others: at the top dose activity change, negative = inhibition, hits mostly inhibitors; actives 0.28% (n = 350,000); further: nearly all actives have a fitted effect of over 40% in size
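Recombinant E. coli-expressed Tdp1 (1 nM) preincubated with compound 15 min at RT, then 5'-biotin/3'-phosphotyrosine-FITC DNA substrate (15 nM) added for 5 min. AlphaScreen beads (10 ug/ml) added, 10 min RT; tyrosine-FITC cleavage read as signal loss.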
TDP1 cell noCPT – qHTS for Inhibitors of human tyrosyl-DNA phosphodiesterase 1 (TDP1): qHTS in cells in absence of CPT; DT40 Tdp1-/- hTDP1 cells, no CPT, ATP luminescence, 48 h; Potency, µM (highest dose often 46.2 µM), inactives show at the highest dose activity change, negative = growth inhibition, hits mostly inhibitors; actives 15% (n = 420,000); AID 686978, 2013; further: nearly all actives have a fitted effect of over 55% in size
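No-CPT arm: Tdp1-/-;hTDP1 DT40 cells (400/well) plus compounds, incubated ≥48 hr at 37 °C. Readout CellTiter-Glo luminescence.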
VDR inhibitor – inhibitors of human vitamin D receptor; actives 0.93% (n = 400,000); Potency, µM, inactives show max response, negative = inhibition, hits mostly inhibitors; VDR-SRC2-3 peptide fluorescence polarization, 2 h; P11473
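Signal is fluorescence polarization, reporting how far test compounds block the interaction of VDR with the SRC2-3 coregulator peptide after a 2 h room-temperature incubation.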
An asterisk follows results filed as active; ? = inconclusive; nt = no result given; [ ] = another dose, or the depositor's remark. The call rests on the fitted dose curve; in most records, active means well fitted curve in the direction sought with a large enough effect; inconclusive means small, poorly fitted or top-dose-only effect, or another doubt; inactive means no such curve, though single readings can be large; an effect the other way counts as inactive or inconclusive. On the % scale 0 is the no-effect control and ±100 the full control effect; potency means the concentration at half of the fitted maximal effect.

SMILES	PLK1 PBD inh	DT40 TDP1 CPT	KAT2A inh	TDP1 block	TDP1 cell noCPT	VDR inhibitor
CC(/C=N/Nc1nc2ccccc2[nH]1)=C\c1ccccc1	-7.9%	14.6µM*	-7.0%	7.0%	?	16.5%
Cc1cn2c(=O)c(S(=O)(=O)NCCc3ccccc3)c(C)nc2s1	nt	-23.1%	-6.9%	-2.6%	-6.7%	8.4%
O=C(NCc1ccco1)C1CC(c2ccc(C(F)(F)F)cc2)=NO1 (configuration not stated)	-3.2%	13µM*	nt	nt	11.6µM*	-21.6%
CCN(CC)S(=O)(=O)c1ccc2c(c1)N(CC(=O)N(C)Cc1ccccc1)C(=O)CO2	nt	?	-0.3%	2.3%	25.9µM*	-14.6%
Cc1ccccc1NC(=S)NCc1ccccc1	-15.9%	29.1µM*	-1.7%	7.7%	23.1µM*	-0.1%
CC(C)(C)c1ccc(C2(C)NC(=O)NC2=O)cc1 (configuration not stated)	-2.6%	-5.2%	-1.9%	-1.5%	-18.9%	7.8%
COc1ccc(CN2CCCC(N3CCN(c4cccc(Cl)c4)CC3)C2)cc1OC (configuration not stated)	-4.5%	?	-1.6%	nt	23.1µM*	-18.7%
O=C(Nc1ccnn1C1CCN(Cc2ccc(CO)o2)CC1)c1cccc(F)c1	0.0%	-5.4%	nt	nt	?	nt
C=C1C[C@H](O[C@@H]2O[C@H](CO)[C@@H](O)[C@H](O)[C@H]2O)[C@@H]2[C@H](OC(=O)[C@H]2C)[C@H]2[C@H](C)[C@H](O)C[C@@H]12	2.0%	-19.5%	-1.6%	-5.2%	2.3%	2.0%
O=C(CSc1nc2c([nH]c3ccccc32)c(=O)n1-c1ccc(F)cc1)N1CCc2ccccc21	nt	0.3%	1.7%	4.4%	?	-0.5%
COc1ccccc1N1CCN(S(=O)(=O)CCNC(=O)CC2CCCCC2)CC1	1.9%	16.4µM*	-6.5%	nt	16.4µM*	1.5%
Cn1c(=O)c2ccccc2n(CC(=O)N2CCCc3ccccc32)c1=O	-5.1%	-23.1%	-4.8%	3.1%	?	7.1%
CC1(C)Cc2nc3sc4c(SCC(=O)NCc5ccco5)ncnc4c3cc2CO1	-15.9%	2.06µM*	-5.5%	2.3%	2.31µM*	-8.2%
Cn1nc(C(C)(C)C)cc1C(=O)N1CCCC(c2cc(C(=O)Nc3ccccc3Cl)no2)C1 (configuration not stated)	-2.6%	?	nt	nt	23.1µM*	nt
O=C(O)c1cccc(NC(=S)NC(NC(=O)c2cccc([N+](=O)[O-])c2)C(Cl)(Cl)Cl)c1 (configuration not stated)	-9.3%	1.9%	22.6%	79.4µM*	1.3%	-15.0%
COc1cccc(C(=O)Nc2cc(S(=O)(=O)N3CCOCC3)ccc2N2CCOCC2)c1	-15.4%	-4.5%	nt	nt	-6.0%	10.8%
Cc1cc(=O)n(CC(=O)NC(C)c2ccccc2)c2c1c(C)nn2C (configuration not stated)	nt	14.6µM*	2.3%	nt	8.2µM*	-2.5%
CN(C)c1ccc(/C=C/c2nc3ccccc3s2)cc1Cl	nt	5.01µM*	nt	nt	2.82µM*	nt
CCn1c(=NC(=O)c2ccc(S(=O)(=O)N(C)C)cc2)sc2cccc(OC)c21	-5.9%	-2.5%	-26.3%	2.4%	-15.0%	-4.0%
CCOc1ccc(C(=O)Nc2ccccc2N2CCN(C(=O)c3ccccc3)CC2)cc1[N+](=O)[O-]	-3.2%	7.31µM*	-15.1%	2.7%	11.6µM*	-0.7%
COc1ccc(NC(=S)N2CCN(C(=O)c3ccco3)CC2)cc1	-3.7%	-10.4%	-1.9%	nt	-9.6%	14.9%
Cc1cc(Cl)cc(C)c1OCCOCCNCc1ccccc1	-7.3%	23.1µM*	0.3%	nt	?	-2.1%
CCOc1ccc(S(=O)(=O)c2ccc(C)cc2)c2c1no[n+]2[O-]	0.1%	14.6µM*	nt	nt	18.4µM*	nt
COc1ccccc1Cc1c(-c2ccc(C#N)cc2)nc2ccc(C)cn12	9.0%	?	nt	nt	18.4µM*	nt
CC(C)C(=O)Nc1ncc(C(F)(F)F)cc1Cl	-8.2%	-8.8%	1.4%	6.9%	-4.2%	-6.2%
SMILES	PLK1 PBD inh	DT40 TDP1 CPT	KAT2A inh	TDP1 block	TDP1 cell noCPT	VDR inhibitor
CCOC(=O)c1c(S(=O)(=O)N2CCC(C(=O)N3CCN(c4ccc(F)cc4)CC3)CC2)c(C)n(C)c1C	nt	-18.2%	-16.6%	4.4%	-28.9%	8.5%
Fc1cccc(Cc2c(-c3ccccc3)nc3ccc(Cl)cn23)c1	3.6%	?	nt	nt	?	nt
NNC(=O)COc1ccc(F)cc1	-5.8%	-7.6%	-2.8%	3.5%	-1.5%	-22.0%
CCOc1ccc(-n2c(SCC(=O)N3CCCC3)nc3c([nH]c4ccccc43)c2=O)cc1	nt	-7.3%	2.6%	2.2%	-5.3%	8.5%
CCOc1ccc(CCNC(=O)Cn2ncn3c(cc4ccccc43)c2=O)cc1OCC	nt	-9.5%	-0.9%	1.0%	-25.7%	0.8%
Cc1ccsc1/C=N/NC(=O)c1cccs1	-13.4%	10.8%	-4.6%	2.7%	-10.7%	7.0%
Cc1ccc(N(CC(=O)N2CCCCCC2)S(C)(=O)=O)c(C)c1	-11.3%	-9.0%	nt	nt	-14.4%	nt
Cc1cc(C)c2[nH]c(=O)c(CN(CC3CCCO3)S(=O)(=O)c3ccc4c(c3)OCCO4)cc2c1 (configuration not stated)	-0.8%	?	-20.0%	5.1%	23.1µM*	-2.1%
COc1ccc(CCNc2ncnc3c2nnn3Cc2ccccc2)cc1OC	-11.6%	23.1µM*	2.6%	nt	?	-27.6%
Cc1ccc(N=C2NC(=O)/C(=C/c3cccn3C)S2)cc1	-2.5%	6.51µM*	1.3%	6.0%	4.61µM*	-18.0%
CCN(CC(=O)NCc1ccc(F)cc1)CC(=O)Nc1ccc(S(=O)(=O)N2CCCC2)cc1	-3.7%	-1.3%	-6.3%	-2.6%	-1.6%	3.0%
CCOc1ccc(CNC(=O)C2CCCN(c3nn4cc(-c5ccc(OC)cc5)nc4s3)C2)cc1 (configuration not stated)	nt	16.4µM*	-18.9%	8.7%	18.4µM*	6.4%
NC(=O)Cn1cc(/C=N/NC(=O)c2ccc(Cn3cc(Cl)cn3)o2)c(-c2ccccc2)n1	-4.3%	5.5%	-5.3%	-5.6%	1.1%	14.8%
COc1cnc(-c2ccccn2)nc1Oc1cccc(Cl)c1	4.4%	18.4µM*	-6.0%	10.5%	8.2µM*	-3.8%
CCNC(=O)C1(C)CCCN(Cc2ccc3ccccc3c2Br)C1 (configuration not stated)	-0.1%	?	nt	nt	18.4µM*	nt
Cc1ccn2cc(CCNC(=O)COc3ccccc3)nc2c1	11.9µM*	?	1.5%	4.2%	?	?
CC(=O)Nc1ccc(S(=O)(=O)NNC(=O)COc2ccc(C(C)(C)C)cc2)cc1	26.7µM*	?	-1.2%	11.0%	?	-8.2%

Screening data as filed in PubChem BioAssay.
